Reference: PMC12136788
Changes are numbered by the printed parent chain. The full ranking holds about 5,800 sequences; the median of “enrichment r” is about 0.54, and the highest 2% start at about 16. Only a selection was taken, and the highest values are over-represented in it overall.

B1: chr4:25747873:25747886:-|3pUTR|ENSG00000091490|msi1_unk|FALSE|overlapping (ssRNA)
RNA: GGGAGUUCUACAGUCCGACGAUCUAGCAGUUAUAAGGCACCUUGAAAUAAAUUGUUUGUGCCUGGAAAUGCAGGGAGGGCAAUAGCUUUGUAAAUUGGUUUACAUUUUUCUCCUUGAAUUUUUCUAGGGUCCUAGUGCUUCCGCAACAGAGGAUUGAGCAUCA
B2: ENSG00000107863:be:win_3601|CDS|ENSG00000107863|bound_else_gene|NA|bound_elsewhere_windowed (ssRNA)
RNA: GGGAGUUCUACAGUCCGACGAUCAAGGGAAUGGCUGAUAUUGAUAUACAAGAUGAUAAAUGGCGAGAUUUGAAUGUGAUAAGCAGUUUACUAAAAUCCUUCUUCAGAAAACUCCCUGAGCCUCUCUUCACAAAUGAUAAAUAUCAACAGAGGAUUGAGCAUCA
B3: chr6:52502144:52502313:-|3pUTR|ENSG00000065308|msi1|total|mutant (ssRNA)
RNA: GGGAGUUCUACAGUCCGACGAUCUCAGCCAUUCACAAGCAUUCAAAACCAAACCAAACAGCAGUUCAUAUACCUGCCUGAGACCGGCUGGUCCUCACCUCCAGAGCCAGCCAGCCCCGUCAGGGGCCAAACUUACUACCUUGACAACAGAGGAUUGAGCAUCA
B4: chr10:119917856:119917957:+|CDS|ENSG00000107651|unk|total|mutant (ssRNA)
RNA: GGGAGUUCUACAGUCCGACGAUCUAAGAAAAUCACUUUGCCAAGUAUUGGUCGAUUUCGUCACUUUACCAAUGAAACUUUGCCCGAUAUUUUAUUUUAUAACAGCCCCACCUACUGUCAGACAAUUGUGGAAAAAGCCGGAAUCAACAGAGGAUUGAGCAUCA
B5: chr1:150220393:150220494:-|3pUTR|ENSG00000143401|msi1_unk|total|mutant (ssRNA)
RNA: GGGAGUUCUACAGUCCGACGAUCAUUGUAUGCCGAGAAAAAUUUUCAUUGACUCCCAUUGUGGAAUUCCCCCGCAAUUUAUUCCGACUUAAUUUUUUAAAUUCAAGCUUACUGUAUCCGUCAUUUUCCGCCCAUAAUUAAAACCAACAGAGGAUUGAGCAUCA
B6: chr2:167954955:167954998:-|3pUTR|ENSG00000198648|msi1_unk|FALSE|overlapping (ssRNA)
RNA: GGGAGUUCUACAGUCCGACGAUCGUUGUAUUUAGAAAUUAAUAUACUUAUAAAAUUAAGAUUUAUUAGCCAAACUUGAAUUCUAGUUUUAAAACUGACUGUGAAUUUUAUUUUUCAUAUAUUUAUGCAUUACACACCUUAGCUCAACAGAGGAUUGAGCAUCA
B7: chr12:104760787:104760888:+|3pUTR|ENSG00000171310|unk|FALSE|unique (ssRNA)
RNA: GGGAGUUCUACAGUCCGACGAUCUUCUUUUCUAAUGGCAUUGAAACUUUAAAAAAAAUGGAUUCAACUGUUUUUGCAGAAUGUAGAAAGUAUUCUGUGUCCUUGGUUAAAGAAAUCCACUUGUGAAGUGUGCCUGGAAAAUGACAACAGAGGAUUGAGCAUCA
B8: chr1:150220393:150220494:-|3pUTR|ENSG00000143401|msi1_unk|FALSE|overlapping (ssRNA)
RNA: B5 RNA with C32U, C33A, C71U, C72A, C83U, C84A, C117U, C118A, C127U, C128A
B9: ENSG00000064393:stop:overlap|stop_codon|ENSG00000064393|stop_codon|NA|stop_codon (ssRNA)
RNA: GGGAGUUCUACAGUCCGACGAUCUCUCCCUGGAGAGUGGUUUUCCUGCUUUUCUGCUGCUAGAAAUGUUGCUGUAUGGGAGCUAGUACAAUAGAAAGUGCCCAGUGACUGCAGGCGACCCUUACCGAGGAUUUUAUUCAAGUACAACAGAGGAUUGAGCAUCA
B10: chr8:100287602:100287712:-|CDS|ENSG00000034677|unk|FALSE|unique (ssRNA)
RNA: GGGAGUUCUACAGUCCGACGAUCUGUGUGGAUUGCUUACGACAAUAUUUAAGGAUAGAAAUCUCUGAAAGCAGAGUUAAUAUUAGUUGCCCAGAAUGUACUGAACGGUUUAAUCCCCAUGAUAUUCGCUUGAUAUUAAGUGAUCAACAGAGGAUUGAGCAUCA
B11: chr12:104760787:104760888:+|3pUTR|ENSG00000171310|unk|total|mutant (ssRNA)
RNA: B7 RNA with U83C, A84C
B12: chr12:909583:909684:+|3pUTR|ENSG00000060237|unk|FALSE|bound_elsewhere (ssRNA)
RNA: GGGAGUUCUACAGUCCGACGAUCUAGCUCUGUCCUUUACUUAUUGAGACACUUUAACUUUUUCCUUUGUAUUUCCAUUGUAUUAGAUAAAUAAAUGUGAAUGUAAAAUUGUAUAAAUUACUGUACUUGAAUACUUCUGUUUCCCAACAGAGGAUUGAGCAUCA
B13: chr8:100287602:100287712:-|CDS|ENSG00000034677|unk|total|mutant (ssRNA)
RNA: B10 RNA with U55C, A56C, U83C, A84C
B14: ENSG00000198856:stop:overlap|stop_codon|ENSG00000198856|stop_codon|NA|stop_codon (ssRNA)
RNA: GGGAGUUCUACAGUCCGACGAUCUGAGUUUUUUCAUGGCUAGAGUAUUCAUGAGAAUGAAACUGCCGGGCUAUCUGAUGGGUUAGAGUGCCUUUGAGAAGAAAUCAGUGGAUACUGGAUUUGCUCCUGUCAAUGAAGUUUUAACAACAGAGGAUUGAGCAUCA
B15: chr12:98549999:98550103:+|3pUTR|ENSG00000120802|unk|total|mutant (ssRNA)
RNA: GGGAGUUCUACAGUCCGACGAUCUGUUUCCCAUACUGUUUUCAGCCUUUUGUUUAUAAUCCGAAAUUGUGAGAAGCUUCAUUCCGUGUUUAAAAAUGUGGGGAGAUAAAUCAGACUUAACAUGUAUGUAAGAUCAAUUCACUUCAACAGAGGAUUGAGCAUCA
B16: chr12:98549999:98550103:+|3pUTR|ENSG00000120802|unk|FALSE|unique (ssRNA)
RNA: B15 RNA with C60U, C61A, C83U, C84A
B17: ENSG00000087460:stop:overlap|stop_codon|ENSG00000087460|stop_codon|NA|stop_codon (ssRNA)
RNA: GGGAGUUCUACAGUCCGACGAUCGAGGCGCCUUCGGCUCGGGCCAUGGCGCCCGGCGCCGGGGGCGCGAGGAGCGGCUCAUCUAGUCAGACCCCCCACCCCGCCACCGCCACCAGACACCACCAUCGCUGUGUAGUGUGCUGGCAACAGAGGAUUGAGCAUCA
B18: chr1:45693489:45693605:+|CDS|ENSG00000159596|unk|FALSE|unique (ssRNA)
RNA: GGGAGUUCUACAGUCCGACGAUCAAUCCCCUUCGUUGCUCCACCACUGGUCAUGCUGAUGACAAAAACUUAUAUUCCCAUAUUAGCUUUUACUCAGAUGGCUUAUGGAGCCAGUUUCCUAUCUUUCUUGGGUGGGAUCAGAUGCAACAGAGGAUUGAGCAUCA
B19: chr1:17067390:17067767:-|3pUTR|ENSG00000117115|msi1|total|mutant (ssRNA)
RNA: GGGAGUUCUACAGUCCGACGAUCCCCAACAUGCAAAGCCCACAUUUAAAGGCCAGCCUCUGCCCCUUCAGUGAUGCGCUCUUCCGAAAUGCCAGUCCACUAUAUUCAGAAAUCCGCAGGGCACAAAACUUCCAGCAAGUCACUCAACAGAGGAUUGAGCAUCA
B20: chr10:32033860:32033975:-|CDS|ENSG00000170759|unk|total|mutant (ssRNA)
RNA: GGGAGUUCUACAGUCCGACGAUCCACAGUGGAUAAAGAUAUUACUCUUACCAAUGAUAAACCAGCAACCGCAAUUGGAGUUACCGGAAAUUUUACUGAUGCUGAAAGAAGAAAGUGUGAAGAAGAAAUUGCUAAAUUAUACAACAACAGAGGAUUGAGCAUCA
B21: chr5:171862525:171862626:-|3pUTR|ENSG00000072803|msi1|total|mutant (ssRNA)
RNA: GGGAGUUCUACAGUCCGACGAUCGACAGUGCAUGGAAAGGACGUUGGCAUCCAAUUGGCACUCCUUCUCCCUUAUUCAAUAUCCGGUUUGAUUUGCCCUUCGCCAUUGUUUCCAAAGAUCAAGGAAUGUCAAUAACAUUUUAACAACAGAGGAUUGAGCAUCA
B22: ENSG00000124766:be:win_751|CDS|ENSG00000124766|bound_else_gene|NA|bound_elsewhere_windowed (ssRNA)
RNA: GGGAGUUCUACAGUCCGACGAUCGGCGCCGCCGCCGACCACCACUCGCUGUACAAGGCGCGGACUCCCAGCGCCUCGGCCUCCGCCUCCUCGGCAGCCUCGGCCUCCGCAGCGCUCGCGGCCCCGGGCAAGCACCUGGCGGAGCAACAGAGGAUUGAGCAUCA

Target: MSI1 full-length (mouse, UniProt Q61474 1-362)
Assay: nsRBNS (natural sequence RNA bind-n-seq); RBNS binding buffer (assumed for nsRBNS): 25 mM Tris pH 7.5, 150 mM KCl, 3 mM MgCl2, 0.01% Triton X-100, 500 ug/ml BSA, 20 U/ml SUPERase-In, 4 C; UNK is unkempt and MSI1 is Musashi-1; names of the RNAs are library labels; protein concentration not given here; high values mean tight binding

MSI1 full-length, sequence (Q61474 whole entry): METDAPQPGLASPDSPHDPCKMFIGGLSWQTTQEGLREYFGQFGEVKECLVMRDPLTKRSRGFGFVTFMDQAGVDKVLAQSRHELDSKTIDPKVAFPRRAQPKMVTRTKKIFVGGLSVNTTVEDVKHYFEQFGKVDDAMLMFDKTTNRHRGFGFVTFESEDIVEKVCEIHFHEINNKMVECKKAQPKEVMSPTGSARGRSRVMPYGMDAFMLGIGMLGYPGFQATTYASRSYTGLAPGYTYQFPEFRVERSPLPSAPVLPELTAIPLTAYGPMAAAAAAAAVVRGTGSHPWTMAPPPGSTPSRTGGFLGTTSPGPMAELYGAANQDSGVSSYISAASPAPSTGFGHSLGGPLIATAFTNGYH

Row | Binder | binding signal [enrichment R]
1 | B1 | 1.14
2 | B2 | 0.64
3 | B3 | 0.877
4 | B4 | 0.52
5 | B5 | 2.27
6 | B6 | 9.9
7 | B7 | 0.433
8 | B8 | 61.8
9 | B9 | 0.605
10 | B10 | 22.4
11 | B11 | 0.231
12 | B12 | 13.1
13 | B13 | 0.307
14 | B14 | 16.4
15 | B15 | 0.426
16 | B16 | 27.3
17 | B17 | 0.204
18 | B18 | 0.499
19 | B19 | 0.72
20 | B20 | 0.675
21 | B21 | 0.579
22 | B22 | 0.389
